# Laboratory results published in PubChem BioAssay.
# Values joined by “and” are separate entries in the source; they are usually repeats but may differ in a detail not shown here. Equal values may be shown once. Unmarked numbers belong to inactive results. For part of these data: Measured potencies and affinities stand elsewhere. Active and inactive are the calls of the source. Unless noted, how the calls were made is not given here.
# How the values were obtained:
# [1] = antimalarial activity against Dd2 strain (AID 2302;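 active means growth inhibition above 50% at the single 2 µM test dose, taken to imply half-maximal potency below 2 µM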;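 further: 0% = DMSO untreated growth and 100% = chloroquine plus artemisinin killed control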); conditions: P. falciparum Dd2 in RBCs, LDH growth readout, 72 h; at 2 µM; active compounds read high
# [2] = HepG2 cytotoxicity, primary screen, cytotoxicity control for P. falciparum antimalarial project, cell-based, ATP luminescence (AID 2303;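 active means inhibition above 50%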;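 further: 0% = DMSO wells and 100% = digitonin-killed cells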); conditions: HepG2 viability, 24-48 h, at 10 µM, active compounds read high
# [3] = target: L-lactate dehydrogenase (Plasmodium falciparum (isolate CDC / Honduras)) (UniProt Q27743); assay: PfLDH activity inhibition – cell lysate, 3D7 strain, counter-screen for P. falciparum growth inhibition project (AID 2304);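 further: 0% = vehicle and 100% = reference inhibitor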; conditions: P. falciparum 3D7 crude extract, LDH APAD/NBT absorbance; at 2 µM; active compounds read high
# [4] = inhibition of 3D7 malaria parasite growth – strain 3D7 (AID 2306);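 further: 0% = DMSO wells and 100% = chloroquine plus artemisinin control wells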; conditions: P. falciparum 3D7 erythrocytic growth, LDH absorbance, 72 h; at 2 µM; active compounds read high
# [5] = target: Calcium-dependent protein kinase 1 (Plasmodium falciparum (isolate 3D7)) (UniProt P62344); assay: PfCDPK1 kinase inhibitors, biochemical, TCAMS library (AID 1159585; cut-off not given, nearly all actives have IC50 up to about 0.98 µM;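 further: inhibitors leave more ATP so luminescence rises with inhibition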); conditions: recombinant PfCDPK1, Kinase-Glo ATP depletion luminescence
# [6] = target: Plasmodium falciparum protein kinase 6 (PK6, PF3D7_1337100) (UniProt Q8IDW1); assay: PfPK6 kinase inhibitors, biochemical, TCAMS library (AID 1159586); conditions: recombinant PfPK6, Kinase-Glo ATP depletion luminescence
# [7] = target: Protein kinase 7 (PK7), Plasmodium falciparum 3D7 (PF3D7_0213400) (UniProt Q7YTF7); assay: inhibition of Plasmodium PK7 catalytic activity – biochemical, TCAMS antimalarial set, Kinase-Glo luminescence (AID 1159587); conditions: recombinant PfPK7, Kinase-Glo ATP depletion luminescence
# [8] = target: Calcium-dependent protein kinase 4 (Plasmodium falciparum (isolate 3D7)) (UniProt Q8IBS5); assay: PfCDPK4 kinase inhibitors, biochemical, TCAMS library (AID 1159588; cut-off not given, nearly all actives have IC50 up to about 0.91 µM); conditions: recombinant PfCDPK4, Kinase-Glo ATP depletion luminescence
# Calcium-dependent protein kinase 4 (Plasmodium falciparum (isolate 3D7)), sequence (Q8IBS5 whole entry, looked up): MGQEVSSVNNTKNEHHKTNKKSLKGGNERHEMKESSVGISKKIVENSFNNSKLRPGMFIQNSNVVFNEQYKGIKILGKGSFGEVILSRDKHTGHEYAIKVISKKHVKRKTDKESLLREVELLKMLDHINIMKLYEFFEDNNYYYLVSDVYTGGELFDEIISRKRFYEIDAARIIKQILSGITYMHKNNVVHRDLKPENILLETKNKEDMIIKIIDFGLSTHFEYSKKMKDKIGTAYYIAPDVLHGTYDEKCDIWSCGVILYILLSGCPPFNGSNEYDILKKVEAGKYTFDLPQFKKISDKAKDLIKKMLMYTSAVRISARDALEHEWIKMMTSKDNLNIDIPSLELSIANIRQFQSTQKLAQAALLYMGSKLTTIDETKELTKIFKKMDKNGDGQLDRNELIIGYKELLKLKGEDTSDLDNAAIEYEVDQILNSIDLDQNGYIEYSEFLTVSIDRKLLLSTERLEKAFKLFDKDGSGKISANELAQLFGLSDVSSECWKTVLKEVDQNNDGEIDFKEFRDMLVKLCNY
# L-lactate dehydrogenase (Plasmodium falciparum (isolate CDC / Honduras)), sequence (Q27743 whole entry, looked up): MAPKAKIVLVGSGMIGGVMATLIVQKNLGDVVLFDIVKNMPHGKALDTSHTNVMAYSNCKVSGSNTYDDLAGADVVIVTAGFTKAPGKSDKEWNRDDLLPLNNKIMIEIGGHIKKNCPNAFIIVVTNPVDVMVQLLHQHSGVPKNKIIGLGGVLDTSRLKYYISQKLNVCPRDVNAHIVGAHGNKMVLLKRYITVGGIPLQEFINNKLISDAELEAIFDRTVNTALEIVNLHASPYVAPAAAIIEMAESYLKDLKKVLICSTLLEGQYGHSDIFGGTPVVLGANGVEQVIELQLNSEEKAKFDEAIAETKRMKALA
# Protein kinase 7 (PK7), Plasmodium falciparum 3D7 (PF3D7_0213400), sequence (Q7YTF7 1-343): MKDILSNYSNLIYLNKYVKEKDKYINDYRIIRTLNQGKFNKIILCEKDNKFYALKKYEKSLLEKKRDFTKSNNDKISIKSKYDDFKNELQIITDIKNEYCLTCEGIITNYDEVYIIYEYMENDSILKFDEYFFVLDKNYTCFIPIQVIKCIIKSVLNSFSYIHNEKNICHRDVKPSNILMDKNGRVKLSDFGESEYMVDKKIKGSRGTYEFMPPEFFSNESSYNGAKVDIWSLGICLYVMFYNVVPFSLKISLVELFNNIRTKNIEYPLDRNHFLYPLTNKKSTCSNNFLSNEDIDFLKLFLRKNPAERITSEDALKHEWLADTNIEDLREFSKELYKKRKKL
# Calcium-dependent protein kinase 1 (Plasmodium falciparum (isolate 3D7)), sequence (P62344 whole entry, looked up): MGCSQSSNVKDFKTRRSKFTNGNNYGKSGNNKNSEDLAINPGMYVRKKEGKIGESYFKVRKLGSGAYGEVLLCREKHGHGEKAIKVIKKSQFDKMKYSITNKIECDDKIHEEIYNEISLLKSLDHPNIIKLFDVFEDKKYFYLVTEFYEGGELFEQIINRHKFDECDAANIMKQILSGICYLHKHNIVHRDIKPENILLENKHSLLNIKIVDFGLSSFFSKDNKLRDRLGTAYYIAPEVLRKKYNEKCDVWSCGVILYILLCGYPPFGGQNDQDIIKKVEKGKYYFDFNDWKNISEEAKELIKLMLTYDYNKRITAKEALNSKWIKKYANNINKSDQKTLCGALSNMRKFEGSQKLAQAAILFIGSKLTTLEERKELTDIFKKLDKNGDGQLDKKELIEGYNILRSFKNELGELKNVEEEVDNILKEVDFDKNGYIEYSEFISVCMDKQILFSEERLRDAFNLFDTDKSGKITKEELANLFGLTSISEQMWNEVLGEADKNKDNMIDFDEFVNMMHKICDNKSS
# Plasmodium falciparum protein kinase 6 (PK6, PF3D7_1337100), sequence (Q8IDW1 1-305): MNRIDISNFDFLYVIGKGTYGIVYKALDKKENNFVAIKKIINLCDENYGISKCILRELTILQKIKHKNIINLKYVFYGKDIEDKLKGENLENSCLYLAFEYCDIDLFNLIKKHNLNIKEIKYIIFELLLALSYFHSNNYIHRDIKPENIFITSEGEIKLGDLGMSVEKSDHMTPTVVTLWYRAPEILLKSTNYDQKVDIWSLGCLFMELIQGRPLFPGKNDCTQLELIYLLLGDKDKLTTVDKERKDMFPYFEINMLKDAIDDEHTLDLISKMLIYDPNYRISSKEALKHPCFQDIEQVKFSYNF
Structure (SMILES),growth inhibition [1],inhibition [2],inhibition [3],growth inhibition [4],outcome [5],outcome [6],outcome [7],outcome [8]
O=C(CNC1CCCCC1)c1ccc(O)c(O)c1,99% (active),61% (active),4%,102% (active),inactive,inactive,inactive,inactive
CN(C)c1cccc(CN2CC=C(c3c[nH]c4ccc(Cl)cc34)CC2)c1,87% (active),40%,3%,93% (active),inactive,inactive,inactive,inactive
CCCCCCC(C)c1cc(O)c2c(c1)OC(C)(C)c1ccncc1-2 (centres undefined),61% (active),-3%,-4%,100% (active),inactive,inactive,inactive,inactive
CS(=O)(=O)Nc1ccc2[nH]cc(C3C[C@H]4CC[C@@H](C3)N4CC3CCC(NC(=O)/C=C/c4ccc(Cl)c(Cl)c4)CC3)c2c1 (some centres undefined),50% (active),3%,7%,101% (active),inactive,inactive,inactive,inactive
CC(=O)Nc1ccc(CN2CCC(N(C)c3cc(NC(=O)c4cccs4)ccn3)CC2)cc1,43%,-1%,2%,101% (active),inactive,inactive,inactive,inactive
CC(C)CNCc1cccc(-c2ccc(CN(C(=O)NC3CCCCC3)C3CCN(Cc4ccccc4)CC3)cc2)c1,51% (active),27%,-2%,97% (active),inactive,inactive,inactive,inactive
Cn1c(C2C[C@H]3CC[C@H](C2)N3CC2CCC(NC(=O)/C=C/c3ccc(Cl)c(Cl)c3)CC2)nc2ccccc21 (some centres undefined),51% (active),50% (active),4%,100% (active),inactive,inactive,inactive,inactive
COc1cc(CC(C)NCC(O)c2cccc(C(F)(F)F)c2)ccc1OCc1ccccc1 (centres undefined),71% (active),2%,2%,93% (active),inactive,inactive,inactive,inactive
CC(=O)Nc1ccc(CN2CCC(N(C)c3cc(NC(=O)c4cccc(F)c4)ccn3)CC2)cc1,-1%,4%,2%,85% (active),inactive,inactive,inactive,inactive
Cc1ccc(CC(C)NCC(O)c2cccc([N+](=O)[O-])c2)cc1 (centres undefined),85% (active),-6%,-2%,97% (active),inactive,inactive,inactive,inactive
O=C(C=Cc1ccc(F)c(Br)c1)NC1CCC(CN2CCC(c3c[nH]c4ccccc34)CC2)CC1 (centres undefined),67% (active) and 50% (active),39% and 28%,2% and 5%,103% (active) and 102% (active),inactive,inactive,inactive,inactive
CCN1CC=C(c2c[nH]c3ccccc23)CC1,58% (active),27%,-1%,84% (active),inactive,inactive,inactive,inactive
O=C(Nc1ccc(Oc2ccccc2)cc1)N1CCC(CN2CCC(c3c[nH]c4ccccc34)CC2)CC1,59% (active),53% (active),-1%,100% (active),inactive,inactive,inactive,inactive
CC[C@H]1CN2CC[C@H]1C[C@H]2[C@H](O)c1cc(-c2cccc(C)c2)nc2ccc(OC)cc12,100% (active),15%,3%,100% (active),inactive,inactive,inactive,inactive
CC(C)CNCc1cccc(-c2ccc(CN(C(=O)c3cccs3)C3CCN(Cc4ccccc4)CC3)cc2)c1,40%,22%,3%,85% (active),inactive,inactive,inactive,inactive
N#Cc1ccc(N(CC(=O)NCCc2ccc(F)cc2)CC2CC2)c2ccccc12,23%,28%,-2%,91% (active),inactive,inactive,inactive,inactive
CC(Cc1ccc(OCc2ccc(CCN(C)C)cc2)cc1)NCCc1cccc(Cl)c1 (centres undefined),78% (active),42%,5%,100% (active),inactive,inactive,inactive,inactive
CC[C@H]1CN2CCc3cc(OC)c(OC)cc3[C@@H]2C[C@@H]1C[C@H]1NCCc2c1cc(OC)c(OC)c2Br,97% (active),45%,-1%,99% (active),inactive,inactive,inactive,inactive
